The record followed here is PubChem BioAssay AID485275 (NMMLSC, 2010).

Screen size: about 330,000 compounds; about 1,400 (0.42%) were called active. The entries come from a sample that favours actives as a whole. A number with no mark means an inactive call.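 How the source made its calls: active means plate passing quality check with inhibition over a set limit, or well fluorescence over plate mean plus 4 SD; inactive means the rest.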

A short description of the test: antifungal drug efflux pump blockers, triplex strains – S. cerevisiae, Nile Red, multiplex, primary screen (AID 485275).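 Further: Nile Red retained in pooled yeast measured as flow cytometry median fluorescence; 0% = buffer negative control and 100% = Enniatin B positive control; higher means more Nile Red kept so more efflux inhibition.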 The note with it: S. cerevisiae Candida pump triplex, at 10 µM, hits give high values.
As for `CN1CCC(N(C)Cc2cccnc2)CC1`, the inhibition is 0.12%.
Regarding `C/C(=N/O)c1ccc2ccc3ccccc3c2c1`, the inhibition is 0.16%.
For the molecule `O=[N+]([O-])c1cnc2ccc3ccccc3c2c1`, the inhibition is 0.41% (active).
For the molecule `c1cc2c(cc1CCNC1CCCCCC1)OCO2`, the inhibition is 0.08%.
`CCN1CC2C3CCC(C)(O3)C2C1` (stereo not given): the inhibition was -0.18%.
For `Clc1ccc2nc3c(c(-c4ccccc4)c2c1)CNCC3` the value was -0.17%; for `CCN(CC)c1ccc([N+](=O)[O-])c2cccnc12`, 1.08% (active).
Regarding `CN(c1ccccc1)c1ccc([N+](=O)[O-])c2nonc12`, the inhibition is -0.18%.
On to `COC(=O)C1=C(c2ccc(Cl)c(C(F)(F)F)c2)C[C@@H]2CC[C@H]1N2C(=O)NC1CC1`, for which the inhibition is -0.03%.
For the molecule `Cc1ccc(-n2c(-c3ccc([N+](=O)[O-])cc3)nc3ccccc3c2=O)cc1`, the inhibition is -0.08%.
